Experimental data from PubChem BioAssay (Tox21).
Records with an inconclusive call do not appear. A call without a number means that no potency is given here. The source made the active and inactive calls. Calls follow the shape of the dose curve; as a rule, active = well fitted curve in the direction sought with a large enough effect in the repeat runs; inconclusive = weak or mixed curves; inactive = no such curve, though single readings can be large; an effect the other way counts as inactive or inconclusive.

assay: qHTS assay for identifying genotoxic compounds that show differential cytotoxicity against isogenic chicken DT40 cell lines with known DNA damage response pathways - wild type cell line (AID 743012); conditions: DT40 wild type chicken cells viability, CellTiter-Glo, 40 h; series mostly up to 68.4 µM; also: nearly all actives have a fitted effect of over 60% in size
Summary of the method: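 Wild type DT40, 300 cells/well, ~0.5 h settle at 37 C/5% CO2; compounds in DMSO added by pintool; 40 h at 37 C/5% CO2; CellTiter-Glo, 30 min RT; luminescence.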
Potency is read from the fitted curve at half-maximal effect.

Q: With COC(=O)C1=C(C)NC(COC(N)=O)=C(C(=O)OC(C)C)C1c1cccc(Cl)c1Cl (stereo not drawn) as the compound, how does the Potency read?
A: The Potency was 23.7 µM (active).

Q: With CC1=CCCC(C)(C)C12CCC(C)O2 (stereo not drawn) as the compound, how does the Potency read?
A: The Potency was 24.3 µM (active).

Q: For O=[N+]([O-])c1ccc(NCCO)c(OCCO)c1, which Potency is on record?
A: The Potency was “inactive”.

Q: With CCC(=O)O[C@]1(C(=O)CCl)[C@@H](C)C[C@H]2[C@@H]3CCC4=CC(=O)C=C[C@]4(C)[C@@]3(F)[C@@H](O)C[C@@]21C as the compound, how does the Potency read?
A: The Potency was 13.3 µM (active).

Q: For C[N+](C)(C)CCOC(=O)CCC(=O)OCC[N+](C)(C)C, which Potency is on record?
A: The Potency was “inactive”.

Q: Which Potency does the source give for CC(=O)c1ccc2c(c1)N(CCCN(C)C)c1ccccc1S2 here?
A: Its Potency is 12.7 µM (active).

Q: With CN(C)CCN(Cc1ccc(Cl)cc1)c1ccccn1 as the compound, how does the Potency read?
A: The Potency was 12.7 µM (active).

Q: With CCN(CC)CCNc1ccc(CNC=O)c2sc3ccc(OC)cc3c(=O)c12 as the compound, how does the Potency read?
A: The Potency was 8.63 µM (active).

Q: Which Potency does the source give for CC(CC=O)c1ccccc1 (stereo not drawn) here?
A: Its Potency is “inactive”.

Q: With CCN(CC)CCNC(=O)c1cc(Br)c(N)cc1OC as the compound, how does the Potency read?
A: Its Potency is “inactive”.

Q: For CCCCCCCCCOS(=O)(=O)O, which Potency is on record?
A: Its Potency is “inactive”.

Q: With O=C(O)C1(C(=O)Nc2ccc(Cl)cc2Cl)CC1 as the compound, how does the Potency read?
A: Its Potency is 61.1 µM (active).

Q: With O=C(c1ccc(F)cc1)C1CCN(CCn2c(=S)[nH]c3ccccc3c2=O)CC1 as the compound, how does the Potency read?
A: Its Potency is 18.8 µM (active).

Q: Which Potency does the source give for CN1CCC(=C2c3ccccc3Sc3ccccc32)CC1 here?
A: The Potency was 5.31 µM (active).

Q: With C=C(C)C(=O)OCCOCC as the compound, how does the Potency read?
A: Its Potency is “inactive”.

Q: For Nc1cccc(S(=O)(=O)c2cccc(N)c2)c1, which Potency is on record?
A: Its Potency is 61.1 µM (active).

Q: With CCCCC as the compound, how does the Potency read?
A: The Potency was “inactive”.

Q: Which Potency does the source give for CC(=O)[O][Al][O]C(C)=O here?
A: The Potency was “inactive”.

Q: With Cc1cc(C(=O)O)ccc1[N+](=O)[O-] as the compound, how does the Potency read?
A: The Potency was “inactive”.

Q: For Nc1cccc([N+](=O)[O-])c1, which Potency is on record?
A: Its Potency is “inactive”.

Q: For CCCCCCCCCCCCCCOS(=O)(=O)O, which Potency is on record?
A: The Potency was “inactive”.

Q: Which Potency does the source give for CCCCc1nc2cccnc2n1Cc1ccc(-c2ccccc2-c2nnn[nH]2)cc1 here?
A: The Potency was “inactive”.

Q: For C=C1C(=C/C=C2\CCC[C@]3(C)[C@@H]([C@H](C)/C=C/[C@@H](O)C4CC4)CC[C@@H]23)C[C@@H](O)C[C@@H]1O, which Potency is on record?
A: The Potency was 11.9 µM (active).

assay: qHTS assay for identifying genotoxic compounds that show differential cytotoxicity against isogenic chicken DT40 cell lines with known DNA damage response pathways - Rev3 mutant cell line (AID 743014); conditions: chicken DT40 Rev3-/- viability, CellTiter-Glo, 40 h; series mostly up to 68.4 µM; also: nearly all actives have a fitted effect of over 55% in size

Q: With COc1cc(C(=O)OCCCN2CCCN(CCCOC(=O)c3cc(OC)c(OC)c(OC)c3)CC2)cc(OC)c1OC as the compound, how does the Potency read?
A: Its Potency is 15 µM (active).

Q: For C1CCCNCCC1, which Potency is on record?
A: Its Potency is “inactive”.

Q: With C=C(C)C(=O)OCCO as the compound, how does the Potency read?
A: The Potency was “inactive”.

Q: For OC(CN1CCC(Cc2ccc(F)cc2)CC1)c1ccc(Cl)cc1 (stereo not drawn), which Potency is on record?
A: The Potency was 1.68 µM (active).

Q: With c1ccc(-c2ccccn2)nc1 as the compound, how does the Potency read?
A: The Potency was 24.3 µM (active).

Q: For CCC(=O)O[C@]1(C(=O)CCl)[C@@H](C)C[C@H]2[C@@H]3CCC4=CC(=O)C=C[C@]4(C)[C@@]3(F)[C@@H](O)C[C@@]21C, which Potency is on record?
A: Its Potency is 2.37 µM (active).

Q: Which Potency does the source give for C[N+](C)(C)CCOC(=O)CCC(=O)OCC[N+](C)(C)C here?
A: Its Potency is “inactive”.

Q: Which Potency does the source give for COC(C)OC here?
A: The Potency was “inactive”.

Q: With CCN(CC)CCNc1ccc(CNC=O)c2sc3ccc(OC)cc3c(=O)c12 as the compound, how does the Potency read?
A: The Potency was 9.69 µM (active).

Q: With C#CCN(C)CCCOc1ccc(Cl)cc1Cl as the compound, how does the Potency read?
A: The Potency was “inactive”.

Q: For Cc1cc(N)c2cc(NC(=O)Nc3ccc4nc(C)cc(N)c4c3)ccc2n1, which Potency is on record?
A: Its Potency is 21.1 µM (active).

Q: Which Potency does the source give for CC(CC=O)c1ccccc1 (stereo not drawn) here?
A: The Potency was “inactive”.

Q: For CCCCCCCCCOS(=O)(=O)O, which Potency is on record?
A: The Potency was “inactive”.

Q: Which Potency does the source give for O=C(O)C1(C(=O)Nc2ccc(Cl)cc2Cl)CC1 here?
A: Its Potency is 68.6 µM (active).

Q: With CN1CCC(=C2c3ccccc3Sc3ccccc32)CC1 as the compound, how does the Potency read?
A: Its Potency is 5.96 µM (active).

Q: Which Potency does the source give for CCC(C)c1cc(C(C)(C)C)c(O)c(C(C)(C)C)c1 (stereo not drawn) here?
A: Its Potency is “inactive”.

Q: Which Potency does the source give for C=C(C)C(=O)OCCOCC here?
A: The Potency was “inactive”.

Q: With CCCCC as the compound, how does the Potency read?
A: Its Potency is “inactive”.

Q: Which Potency does the source give for CC(=O)[O][Al][O]C(C)=O here?
A: Its Potency is “inactive”.

Q: Which Potency does the source give for Nc1cccc([N+](=O)[O-])c1 here?
A: The Potency was “inactive”.

Q: For CCCCc1nc2cccnc2n1Cc1ccc(-c2ccccc2-c2nnn[nH]2)cc1, which Potency is on record?
A: Its Potency is “inactive”.

Q: Which Potency does the source give for C=C1C(=C/C=C2\CCC[C@]3(C)[C@@H]([C@H](C)/C=C/[C@@H](O)C4CC4)CC[C@@H]23)C[C@@H](O)C[C@@H]1O here?
A: Its Potency is 11.9 µM (active).

assay: qHTS assay for identifying genotoxic compounds that show differential cytotoxicity against isogenic chicken DT40 cell lines with known DNA damage response pathways - Rad54/Ku70 mutant cell line (AID 743015); conditions: DT40 Rad54/Ku70 mutant viability, CellTiter-Glo, 40 h; series mostly up to 66.8 µM; also: nearly all actives have a fitted effect of over 60% in size

Q: For CCCCCCCCCCCCCCCCCCOS(=O)(=O)O, which Potency is on record?
A: Its Potency is “inactive”.

Q: Which Potency does the source give for C1CCCNCCC1 here?
A: Its Potency is “inactive”.

Q: For CC1=CCCC(C)(C)C12CCC(C)O2 (stereo not drawn), which Potency is on record?
A: The Potency was 13.7 µM (active).

Q: With OC(CN1CCC(Cc2ccc(F)cc2)CC1)c1ccc(Cl)cc1 (stereo not drawn) as the compound, how does the Potency read?
A: The Potency was 2.11 µM (active).

Q: For c1ccc(-c2ccccn2)nc1, which Potency is on record?
A: Its Potency is 24.3 µM (active).

Q: With O=[N+]([O-])c1ccc(NCCO)c(OCCO)c1 as the compound, how does the Potency read?
A: Its Potency is “inactive”.

Q: For C[N+](C)(C)CCOC(=O)CCC(=O)OCC[N+](C)(C)C, which Potency is on record?
A: Its Potency is “inactive”.

Q: With COC(C)OC as the compound, how does the Potency read?
A: The Potency was “inactive”.

Q: For Cc1cc(N)c2cc(NC(=O)Nc3ccc4nc(C)cc(N)c4c3)ccc2n1, which Potency is on record?
A: The Potency was 16.8 µM (active).

Q: With CCCCOC(=O)CCCCCCCC(=O)OCCCC as the compound, how does the Potency read?
A: Its Potency is “inactive”.

Q: Which Potency does the source give for CCN(CC)CCNC(=O)c1cc(Br)c(N)cc1OC here?
A: Its Potency is “inactive”.

Q: Which Potency does the source give for CCCCCCCCCOS(=O)(=O)O here?
A: The Potency was “inactive”.

Q: For CCC(C)c1cc(C(C)(C)C)c(O)c(C(C)(C)C)c1 (stereo not drawn), which Potency is on record?
A: Its Potency is “inactive”.

Q: For C=C(C)C(=O)OCCOCC, which Potency is on record?
A: Its Potency is “inactive”.

Q: Which Potency does the source give for Nc1cccc(S(=O)(=O)c2cccc(N)c2)c1 here?
A: The Potency was 61.1 µM (active).

Q: Which Potency does the source give for CC(=O)[O][Al][O]C(C)=O here?
A: The Potency was “inactive”.

Q: Which Potency does the source give for CCCCc1nc2cccnc2n1Cc1ccc(-c2ccccc2-c2nnn[nH]2)cc1 here?
A: The Potency was “inactive”.

Q: With CC(=O)OC[C@H]1O[C@@H](n2ncc(=O)[nH]c2=O)[C@H](OC(C)=O)[C@@H]1OC(C)=O as the compound, how does the Potency read?
A: The Potency was 1.06 µM (active).
